{"source": "PubChem BioAssay (NCATS)", "note": "Records with an inconclusive call do not appear. Active and inactive are the calls of the source. Calls come from the whole dose curve; as a rule, active = well fitted inhibition curve with a large enough effect; inconclusive = small, poorly fitted or top-dose-only effect; inactive = flat fitted curve, though single readings scatter. Bridge positions count the residues as written; N and C are the ends. Square brackets hold non-standard residues; d marks the D form. Peptide text beside a SMILES is read from it. * marks the point of attachment. Octanoyl(6-Me) = CCC(C)CCCCC(=O)*; Dab = NCC[CH](N)C(=O)O"}
{"system": "CP203", "test": "qHTS profiling for inhibitors of Plasmodium falciparum proliferation (AID 504749); note: nearly all actives have a fitted effect of over 60% in size; note: potency is the fitted concentration of half-maximal effect;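 for activity, negative = inhibition: 0% = DMSO vehicle and full inhibition = artemisinin control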", "conditions": "P. falciparum in erythrocytes, SYBR Green DNA, 72 h; series mostly up to 28.7 µM; activity, negative = inhibition: at the top concentration", "excerpt": "NIH National Institute of Allergy and Infectious Diseases [NIAID] NIH Chemical Genomics Center [NCGC] MLPCN Grant: None Assay Provider: Xinzhuan Su, NIAID NCGC Assay Overview: Plasmodium falciparum is a virulent malarial parasite that kills 1-2 million people worldwide each year. Transmitted by mosquitoes, the sporozoite form of the parasite enters the blood stream to infect hepatocytes, where they become merozoites that infect red blood cells (erythrocytes). Within erythrocytes, merozoites begin a […] cycle of growth and division, after which the parasite is released to infect new red blood cells. Gametocytes, which form within erythrocytes as well, circulate in the bloodstream and are ingested by the mosquito, thereby completing the life cycle. To profile malarial isolates for differential chemical responses and to identify inhibitors of malarial growth, an assay that measures P. falciparum growth and replication within erythrocytes was employed. This assay uses a DNA binding fluorescent dye (SYBR Green) to detect parasite DNA following cell lysis. Because mature erythrocytes lack DNA, only Plasmodium-derived DNA is detected.\nNCGC Assay Protocol Summary: The SYBR Green viability assay was adapted from a method described previously (Plouffe et al., 2008). For screening 3 ul culture medium was dispensed into 1536 well black clear bottom plates (Aurora Biotechnologies) using a Multidrop Combi (Thermo Fisher Scientific Inc.), 23 nL compounds in DMSO were added by a pin tool (Kalypsys), and 5 ul of erythrocytes infected with P. falciparum (0.3% parasitemia, 2.5% hematocrit final concentration) were added. The plates were incubated at 37 C in a humidified incubator in 5% CO2 for 72 h, and 2 ul lysis buffer (20 mM Tris HCl, 10 mM EDTA, 0.16% saponin, 1.6% triton X, 10X SYBR Green I supplied as 10,000X […] by Invitrogen) was added to each well. The plates were mixed for 25 sec with gentle shaking and incubated overnight at room temperature in the dark. The following morning, fluorescence intensity at 485(14) nm excitation and 535(25) nm emission wavelengths was measured on an EnVision (Perkin Elmer) plate reader. Plate reads were normalized relative to the control inhibitor (0.29 uM artemisinin) and vehicle (DMSO) wells present on each plate and then corrected by an algorithm using vehicle-only control plates at the beginning and end of the compound plate stack."}
{"smiles": "CC(=O)O[C@@]12CO[C@@H]1C[C@H](O)[C@@]1(C)C(=O)[C@H](O)C3=C(C)[C@@H](OC(=O)C(O)[C@@H](NC(=O)OC(C)(C)C)c4ccccc4)C[C@@](O)([C@@H](OC(=O)c4ccccc4)[C@H]21)C3(C)C", "note": "(stereo partly drawn)", "Potency": "0.0536 µM (active)"}
{"smiles": "C/C=C\\c1ccc(OC)cc1", "activity, negative = inhibition": "1.19% (inactive)"}
{"smiles": "CC(=O)OC1CC2CCC1(C)C2(C)C", "note": "(stereo not drawn)", "activity, negative = inhibition": "1.73% (inactive)"}
{"smiles": "CN1CC[C@H](CN2c3ccccc3Sc3ccccc32)C1", "Potency": "9.53 µM (active)"}
{"smiles": "CC1(C)S[C@@H]2[C@H](NC(=O)COc3ccccc3)C(=O)N2[C@H]1C(=O)O", "activity, negative = inhibition": "6.75% (inactive)"}
{"smiles": "C=C[C@]1(C)C[C@@H](OC(=O)CSCCN(CC)CC)[C@]2(C)C(C)CC[C@]3(CCC(=O)[C@H]32)[C@@H](C)[C@@H]1O", "note": "(stereo partly drawn)", "Potency": "13.5 µM (active)"}
{"smiles": "CO/N=C(/C(=O)N[C@@H]1C(=O)N2C(C(=O)O)=CCS[C@H]12)c1csc(N)n1", "activity, negative = inhibition": "5.05% (inactive)"}
{"smiles": "NC1=NC(S)C2N=CN=C2N1", "note": "(stereo not drawn)", "activity, negative = inhibition": "-4.77% (inactive)"}
{"smiles": "O=NCc1ccc([N+](=O)[O-])o1", "activity, negative = inhibition": "-5.93% (inactive)"}
{"smiles": "CCC(C)n1ncn(-c2ccc(N3CCN(c4ccc(OCC5COC(Cn6cncn6)(c6ccc(Cl)cc6Cl)O5)cc4)CC3)cc2)c1=O", "note": "(stereo not drawn)", "activity, negative = inhibition": "0.861% (inactive)"}
{"smiles": "Nc1nc(Cl)nc2c1ncn2C1CC(O)C(CO)O1", "note": "(stereo not drawn)", "activity, negative = inhibition": "-18.6% (inactive)"}
{"smiles": "Cc1cc(CC(C)CC(C)(C)C)n(O)c(=O)c1", "note": "(stereo not drawn)", "Potency": "3.38 µM (active)"}
{"smiles": "CN(C)CCCCCCN(C)C", "activity, negative = inhibition": "-0.289% (inactive)"}
{"smiles": "CC1CCC(C(C)C)C(OC(=O)c2ccccc2O)C1", "note": "(stereo not drawn)", "activity, negative = inhibition": "7.72% (inactive)"}
{"smiles": "CCN1/C(=C/C=C/C=C/c2sc3ccccc3[n+]2CC)Sc2ccccc21", "Potency": "6.75 µM (active)"}
{"smiles": "C1OCOCO1", "activity, negative = inhibition": "-1.81% (inactive)"}
{"smiles": "CC(C)CN(C[C@@H](OP(=O)(O)O)[C@H](Cc1ccccc1)NC(=O)O[C@@H]1CCOC1)S(=O)(=O)c1ccc(N)cc1", "activity, negative = inhibition": "4.96% (inactive)"}
{"smiles": "CCC(C)CCCCC(=O)NC(CCN)C(=O)NC(C(=O)NC(CCN)C(=O)NC1CCNC(=O)C(C(C)O)NC(=O)C(CCN)NC(=O)C(CCN)NC(=O)C(CC(C)C)NC(=O)C(Cc2ccccc2)NC(=O)C(CCN)NC1=O)C(C)O", "note": "(stereo not drawn) ({Octanoyl(6-Me)}-[Dab]T[Dab][Dab][Dab]FL[Dab][Dab]T; lactam 4-C; configuration not given here)", "activity, negative = inhibition": "11.3% (inactive)"}
